Only some compounds are listed: those with a hit (about 3.1% of all), similar ones and a draw of the others.
Tau fluor cs = Counterscreen qHTS for Inhibitors of Tau Fibril Formation, Fluorescence Polarization; tau K18 P301L Alexa594 fluorescence, heparin fibrillization; Potency, µM (series often up to 57.7 µM), inactives show top-dose activity change, negative = decrease; 0.93% of 280,000 active; note: nearly all actives have a fitted effect of over 55% in size
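Human tau K18 P301L (15 uM unlabeled, 0.24 uM Alexa 594-labeled) in 100 mM sodium acetate pH 7 with 20 uM heparin, 6 hr at 37 C. ThT 30 uM added, 1 hr ambient; Alexa 594 FP and total fluorescence read at 555/632 nm.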
Tau fibril FP = qHTS for Inhibitors of Tau Fibril Formation, Fluorescence Polarization | Microtubule-associated protein tau (Homo sapiens), P10636 | K18 P301L tau heparin fibrillization, Alexa594 FP, 6 h | Potency, µM (series often up to 57.7 µM), without a hit: at the top dose activity, negative = inhibition, hits mostly inhibitors | 0.39% of 280,000 active; note: nearly all actives have a fitted effect of over 55% in size
Target sequence (P10636 561-689 P618L limits assumed): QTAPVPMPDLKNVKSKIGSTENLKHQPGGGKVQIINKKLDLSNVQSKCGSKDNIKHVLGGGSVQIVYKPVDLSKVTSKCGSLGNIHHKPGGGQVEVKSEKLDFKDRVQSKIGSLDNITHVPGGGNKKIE
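Human tau K18 […] P301L fragment, 15 uM unlabeled plus 0.24 uM Alexa 594-labeled tau (final), with compound and 20 uM heparin in 100 mM sodium acetate pH 7; 6 hr at 37 C, then Alexa 594 FP read.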
TexasRed fluor = Total Fluorescence Counterscreen for Inhibitors of the Interaction of Thyroid Hormone Receptor and Steroid Receptor Coregulator 2. 0.29% of 280,000 active. AID 1479, 2009. Potency, µM (top dose mostly 106 µM), for the others: at the highest dose fluorescence change, negative = quenching. TRb/SRC2 Texas Red total fluorescence interference; active = well fitted curve in either direction with a large enough effect; inconclusive = small, poorly fitted or top-dose-only effect
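Human TRb ligand-binding domain at 0.6 uM with 20 nM Texas Red SRC2 peptide in Tris buffer containing 1 uM T3 and 5% DMSO, incubated with compound 5 h at ambient temperature. Total fluorescence (555/632 nm) calculated as parallel + 2 × perpendicular.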
TRb-SRC2 inh = qHTS for Inhibitors of the Interaction of Thyroid Hormone Receptor and Steroid Receptor Coregulator 2; Thyroid hormone receptor beta (Homo sapiens), P10828; Potency, µM (highest dose often 106 µM), inactives show at the highest dose activity change, negative = inhibition, actives largely listed as inhibitors; TRbeta-SRC2 peptide binding, fluorescence polarization; receptor liganded with 1 µM T3; 0.065% of 280,000 active; AID 1469, 2008;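 note: plate controls were bound peptide for no effect and peptide without receptor for full effect; nearly all actives have a fitted effect of over 50% in size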
Target sequence (P10828 whole entry, looked up): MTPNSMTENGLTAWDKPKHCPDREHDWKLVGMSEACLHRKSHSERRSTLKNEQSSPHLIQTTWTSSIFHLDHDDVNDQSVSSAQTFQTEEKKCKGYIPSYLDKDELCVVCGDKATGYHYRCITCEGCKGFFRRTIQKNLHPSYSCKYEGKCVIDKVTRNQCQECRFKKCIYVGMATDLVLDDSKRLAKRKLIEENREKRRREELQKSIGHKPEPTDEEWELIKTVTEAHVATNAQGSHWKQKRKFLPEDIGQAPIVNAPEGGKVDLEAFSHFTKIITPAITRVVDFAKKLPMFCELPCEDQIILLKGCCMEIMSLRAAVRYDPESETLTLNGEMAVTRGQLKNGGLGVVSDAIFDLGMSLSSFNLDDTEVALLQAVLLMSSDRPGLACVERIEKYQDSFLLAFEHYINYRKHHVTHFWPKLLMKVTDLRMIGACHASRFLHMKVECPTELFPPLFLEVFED
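Human TRb ligand-binding domain (0.6 uM) is mixed with 20 nM Texas Red SRC2 peptide and 1 uM T3; after compound addition and 5 hr at ambient temperature, polarization is measured and normalized to unbound and bound controls.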
Tau ThT inhib = qHTS for Inhibitors of Tau Fibril Formation, Thioflavin T Binding; 2.1% of 270,000 active; recombinant tau K18 P301L (four-repeat tau fragment), heparin-induced fibrillization, ThT fluorescence; AID 1460, 2008; Potency, µM (doses to about 57.4 µM), for the others: top-dose activity, negative = inhibition, most hits filed as inhibitors; Microtubule-associated protein tau (Homo sapiens), P10636; note: nearly all actives have a fitted effect of over 55% in size
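Heparin-induced (20 uM) aggregation of recombinant human K18 P301L tau, 15 uM unlabeled with 0.24 uM labeled, pH 7 acetate buffer, 6 hr at 37 C with compound. Fibrils quantified by 30 uM ThT fluorescence after 1 hr ambient incubation.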
An asterisk follows results filed as active; ? = inconclusive; nt = no result shown; [ ] = another dose, or the depositor's remark. Unless noted, calls come from the whole dose curve; as a rule, active = well fitted curve in the direction sought with a large enough effect; inconclusive = small, poorly fitted or top-dose-only effect, or another doubt; inactive = no such curve, though single readings can be large; an effect the other way counts as inactive or inconclusive. Unless noted, % is set by controls: 0 for no effect and ±100 for the full control effect; potency is the fitted concentration of half-maximal effect.

SMILES	Tau fluor cs	Tau fibril FP	TexasRed fluor	TRb-SRC2 inh	Tau ThT inhib
COc1ccc(-c2cc(NCc3ccc(C)cc3)n3cnnc3n2)cc1	-9%	3%	-3%	0%	-14%
COc1ccc(NC(=S)NNC(=S)Nc2cccc(C(F)(F)F)c2)cc1	14µM*[quencher]	0%	-2%	2%	?
O=C(Nc1cc(Oc2ccc(Cl)cc2)cc([N+](=O)[O-])c1)c1ccco1	7.1µM*[quencher]	-24%	-2%	-2%	-7%
CCOc1ccc(NC(=O)N(Cc2c[nH]c3ccccc23)C2CCCCCC2)cc1	-10%	-3%	0%	2%	4%
CNc1ccc(/C=C2\COc3ccccc3C2=O)cc1[N+](=O)[O-]	-12%	-2%	0%	-9%	1.6µM*
O=C(Nc1ccc(Cl)cc1)Nc1cccc2nsnc12	?	14µM*	2%	-2%	?
COc1ccc2c(c1)Cc1sc(NC(=O)c3ccco3)nc1-2	?	7%	-10%	2%	?
Cc1ccc(Cn2ncc(Cl)c(Cl)c2=O)cc1	5%	-4%	0%	9%	-7%
Cc1cccc(N2C(S)=C(C#N)C(=O)NC23CCCCC3)c1	-25%	?	-2%	2%	32µM*
CC(/C=C\C=C\c1ccccc1)=N\NC(=O)c1cncc(Br)c1	-14%	3%	0%	3%	10µM*
CCOc1ccc(-c2cc(N)n(S(=O)(=O)c3ccc(OC)c(OC)c3)n2)cc1	?	-11%	0%	2%	-9%
CN=c1scc(-c2ccccc2F)n1/N=C/c1ccc[nH]1	?	8%	-4%	0%	?
O=C(Nc1nc2ccc(SC(F)F)cc2s1)c1ccc(NS(=O)(=O)c2ccc(F)c(F)c2)cc1	?	13µM*	-2%	14%	?
O=C1S/C(=C\c2ccc(N3CCOCC3)o2)C(=O)N1c1ccccc1	-24%	?	3%	-2%	11µM*
Cc1cc(C)n(CC(=O)Nc2cc(F)ccc2F)c(=O)c1C#N	5%	11%	-2%	7%	-2%
CCCCc1ccc(NC(=S)Nc2ccc(Nc3ccc(OC)cc3)cc2)cc1	7.9µM*[quencher]	?	0%	7%	8.9µM*
Cc1ccccc1C(=O)NC1(C(F)(F)F)N=C(c2ccccc2)N(Cc2ccccc2)C1=O (stereo unspecified)	?	-1%	10µM*[quencher]	-3%	?
COn1c2c(c3c4no[n+]([O-])c4ccc31)CCCC2	-17%	2%	0%	10%	?
O=[N+]([O-])c1cccc(/C=N\N2CCN(c3ccc(Cl)cc3)CC2)c1	-12%	4%	-3%	0%	?
CCOc1cc(Br)c(Br)c(C=Nc2ccc(NC(C)=O)cc2)c1O	-12%	-3%	1%	-4%	6.3µM*
CCn1c(SCc2cccc(Br)c2)nnc1-c1nonc1NC(C)=O	-10%	4%	8%	-3%	-3%
O=C(NNc1c2ccccc2nc2ccccc12)C(O)c1ccccc1 (stereo unspecified)	?	11%	-3%	-3%	14µM*
O=C(NCCO)c1ccc2nc(-c3ccco3)c(-c3ccco3)nc2c1	14µM*[quencher]	?	?	7%	16µM*
COC(=O)CCN(c1ccccc1)C(CNS(=O)(=O)c1ccccc1)c1ccccc1 (stereo unspecified)	?	4%	-2%	5%	-14%
CN1/C(=C\C(=O)Nc2ccc(Br)cc2)C(C)(C)c2ccccc21	7.1µM*[quencher]	4%	-5%	-4%	?
SMILES	Tau fluor cs	Tau fibril FP	TexasRed fluor	TRb-SRC2 inh	Tau ThT inhib
CCCn1c2ccccc2c2cnn(CC(=O)Nc3cc(C)c(Cl)cc3OC)c(=O)c21	-8%	2%	20µM*[quencher]	-4%	-3%
Cc1onc(-c2ccccc2)c1C(=O)Nc1sc2c(c1C#N)CCC2	-27%	-2%	1%	-11%	?
Cc1c(CC(=O)NCCc2ccc(Cl)cc2)c(=O)oc2c(C)c3occ(C(C)(C)C)c3cc12	-16%	-5%	-1%	0%	-13%
Nc1c(S(=O)(=O)O)cc(Nc2ccc(Nc3nc(Cl)nc(Nc4ccc(S(=O)(=O)O)cc4)n3)c(S(=O)(=O)O)c2)c2c1C(=O)c1ccccc1C2=O	2.8µM*[quencher]	10µM*	22µM*[quencher]	10%	4µM*
CCCNS(=O)(=O)c1ccc2nc(NC(=O)c3ccc(F)cc3)sc2c1	-26%	?	-2%	-1%	28µM*
COc1ccc(CN(C(=O)c2ccc(OCC(C)C)cc2)C2CCS(=O)(=O)C2)cc1 (stereo unspecified)	-11%	-1%	-56%	-3%	-8%
O=C(CCOc1ccccc1)N(Cc1cccnc1)c1nc2c(Cl)cccc2s1	1%	-6%	-1%	-1%	-10%
CSc1nc2ccc(S(=O)(=O)N3CCCCC3)cc2s1	-13%	-13%	-3%	-6%	-6%
O=C1OC(c2ccccc2)=C/C1=C/N1CCCCC1	-28%	?	-2%	-16%	28µM*
O=C(O)c1ccc(N/N=C/c2ccc(-c3ccc(Cl)cc3Cl)o2)cc1	?	17%	-4%	4%	?
NC(=O)c1ccc(N=Nc2c(O)c3ccccc3[nH]c2=O)cc1	-19%	?	-1%	-17%	0.5µM*
COc1ccc(OC)c(CCNC(=O)c2csc3c2CCCCC3)c1	-26%	4%	-14%	-1%	?
COc1ccc2c(c1)OC/C(=C/c1ccc(O)c(O)c1)C2=O	-21%	4%	-1%	2%	?
O=C(NC1CCCCC1)C(c1cccnc1)N(C(=O)c1ccc(Cl)nc1)C1CCCCC1 (stereo unspecified)	-4%	2%	0%	0%	-5%
COc1cc(CC(=O)OCC(=O)Nc2cc([N+](=O)[O-])ccc2F)cc(OC)c1OC	-5%	13%	1000µM*[quencher]	-26%[53 µM]	-1%
CCCCCCCCCCCC(=O)c1c(O)cccc1O	13µM*[quencher]	?	-1%	-1%	?
COC(=O)C1CCC(C(=O)OC)CC1 (stereo unspecified)	nt	nt	3%[201 µM]	2%[201 µM]	nt
Cc1ccc(Nc2nnc(-c3cc4c(ccc5ccccc54)oc3=O)s2)cc1	-7%	7%	0.032µM*[quencher]	?	?
COc1ccc(CNc2nc(-c3ccco3)nn2S(=O)(=O)c2ccc3ccccc3c2)cc1OC	?	?	1%	-1%	3%
Cc1ccc(CNC(=O)COCc2cc(-c3ccc4c(c3)OCO4)on2)cc1	-7%	0%	9%	2%	-14%
CCCOc1ccc(NC(=O)CC2C(=O)N(c3cccc(OC)c3)C(=O)N2Cc2cccs2)cc1 (stereo unspecified)	?	-7%	1%	6%	2%
C=CCC1(c2ccccc2)Oc2ccccc2-c2nc3cc(Cl)c(Cl)cc3nc21 (stereo unspecified)	0%[11.6 µM]	-3%[11.6 µM]	1%[11.2 µM]	5%[11.2 µM]	-3%[11.5 µM]

High-throughput results: PubChem, National Center for Advancing Translational Sciences (NCATS)
